Source: the supplement of paper PMC10477191
± gives the standard deviation of the averaged measurements.

Test system: Drosophila ezoana antennal basiconic sensillum ab2
Assay: odor-evoked OSN spike response (post minus pre-stimulus); higher = stronger neuronal excitation
Settings: odor dilution: 10^-4
Protocol: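 Single sensillum recordings from antennal basiconic sensilla of D. ezoana. A 500 ms pulse of odorant (10^-4 in mineral oil or DMSO) was delivered; the response is the change in action potential frequency between the 1 s pre- and post-stimulus windows (spikes/s).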

Row | SMILES | odor-evoked OSN spike response [spikes/s]
1 | CC(C)=O [acetone] | 73.7 ± 37
